Experiments:
Assay in all cases: log2 ratio of Biotin-Ahx-Ub-VS probe labelling (fragment/DMSO); higher = less target engagement (more negative = stronger competition), active = hit call of the paper (q ≤ 0.05, log2 ratio ≤ -1)
Conditions in all cases: compound concentration: 200 uM; treatment time: 3 h
[1] = biological target: T1, USP19 (UniProt O94966)
T1 sequence (whole entry): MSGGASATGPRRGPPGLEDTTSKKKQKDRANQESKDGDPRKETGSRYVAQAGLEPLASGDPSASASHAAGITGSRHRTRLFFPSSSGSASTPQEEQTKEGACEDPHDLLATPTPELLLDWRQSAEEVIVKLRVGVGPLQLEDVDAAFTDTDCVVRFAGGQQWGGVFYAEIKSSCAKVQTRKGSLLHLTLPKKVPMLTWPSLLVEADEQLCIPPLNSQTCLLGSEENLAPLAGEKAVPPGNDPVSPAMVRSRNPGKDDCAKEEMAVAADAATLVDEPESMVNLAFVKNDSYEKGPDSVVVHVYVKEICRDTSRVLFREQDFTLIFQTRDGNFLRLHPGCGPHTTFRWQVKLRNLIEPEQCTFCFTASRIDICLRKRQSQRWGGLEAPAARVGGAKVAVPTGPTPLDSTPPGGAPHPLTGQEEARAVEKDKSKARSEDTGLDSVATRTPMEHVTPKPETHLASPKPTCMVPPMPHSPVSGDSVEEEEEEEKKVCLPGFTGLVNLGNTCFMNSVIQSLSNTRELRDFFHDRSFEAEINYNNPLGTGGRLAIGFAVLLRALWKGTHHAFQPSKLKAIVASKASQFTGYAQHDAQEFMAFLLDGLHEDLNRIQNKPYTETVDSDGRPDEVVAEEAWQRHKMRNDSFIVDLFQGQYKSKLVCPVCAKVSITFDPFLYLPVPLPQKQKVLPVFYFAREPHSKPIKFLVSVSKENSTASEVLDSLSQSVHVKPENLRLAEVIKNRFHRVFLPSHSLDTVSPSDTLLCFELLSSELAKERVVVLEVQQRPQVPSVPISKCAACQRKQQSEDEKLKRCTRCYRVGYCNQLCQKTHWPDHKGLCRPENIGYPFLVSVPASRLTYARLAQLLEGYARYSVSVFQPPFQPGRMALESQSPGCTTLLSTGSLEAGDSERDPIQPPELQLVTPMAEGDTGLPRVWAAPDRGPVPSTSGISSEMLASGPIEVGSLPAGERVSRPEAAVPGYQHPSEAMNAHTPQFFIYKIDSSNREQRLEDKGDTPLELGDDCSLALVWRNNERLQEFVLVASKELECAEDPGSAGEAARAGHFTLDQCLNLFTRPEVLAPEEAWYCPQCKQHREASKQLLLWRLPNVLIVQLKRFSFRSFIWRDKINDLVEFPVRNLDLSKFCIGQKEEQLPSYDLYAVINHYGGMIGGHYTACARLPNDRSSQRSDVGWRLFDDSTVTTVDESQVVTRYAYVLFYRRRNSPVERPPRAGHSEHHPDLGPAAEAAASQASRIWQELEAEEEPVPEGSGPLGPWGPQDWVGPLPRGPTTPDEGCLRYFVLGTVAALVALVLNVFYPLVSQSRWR
In short: (§1)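 Triplicate samples of HEK293T lysate, 495 µg each, received fragment at 200 µM or vehicle for 3 h, followed by Biotin-Ahx-Ub-VS (0.5 µM final) for 1 h. After NeutrAvidin enrichment of labelled DUBs and LysC/trypsin digestion, peptides were run by diaPASEF LC-MS/MS. The values are average log2 fragment/vehicle ratios from global-median-normalised Spectronaut label-free quantities, tested by unpaired t-test on proteins having ≥2 unique peptides.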

[2] = biological target: T2, USP22 (UniProt Q9UPT9)
T2 sequence (whole entry): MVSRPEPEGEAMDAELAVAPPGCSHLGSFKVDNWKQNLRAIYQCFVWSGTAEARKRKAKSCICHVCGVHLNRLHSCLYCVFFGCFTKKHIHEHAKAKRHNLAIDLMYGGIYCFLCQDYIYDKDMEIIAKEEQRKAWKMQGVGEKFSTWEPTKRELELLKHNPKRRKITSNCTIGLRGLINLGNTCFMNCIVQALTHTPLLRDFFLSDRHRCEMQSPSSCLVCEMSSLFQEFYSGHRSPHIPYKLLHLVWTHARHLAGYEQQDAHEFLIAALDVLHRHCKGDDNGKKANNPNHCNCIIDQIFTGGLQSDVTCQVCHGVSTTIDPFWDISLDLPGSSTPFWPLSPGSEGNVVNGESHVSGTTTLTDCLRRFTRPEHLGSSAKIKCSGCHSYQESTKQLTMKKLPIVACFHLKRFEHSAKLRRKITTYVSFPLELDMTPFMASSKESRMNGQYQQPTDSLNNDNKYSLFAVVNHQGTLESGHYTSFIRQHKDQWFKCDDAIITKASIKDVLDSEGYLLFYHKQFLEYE
In short: as §1

[3] = biological target: USP24 (UniProt Q9UPU5)
In short: as §1

[4] = biological target: T3, USP25 (UniProt Q9UHP3)
T3 sequence (whole entry): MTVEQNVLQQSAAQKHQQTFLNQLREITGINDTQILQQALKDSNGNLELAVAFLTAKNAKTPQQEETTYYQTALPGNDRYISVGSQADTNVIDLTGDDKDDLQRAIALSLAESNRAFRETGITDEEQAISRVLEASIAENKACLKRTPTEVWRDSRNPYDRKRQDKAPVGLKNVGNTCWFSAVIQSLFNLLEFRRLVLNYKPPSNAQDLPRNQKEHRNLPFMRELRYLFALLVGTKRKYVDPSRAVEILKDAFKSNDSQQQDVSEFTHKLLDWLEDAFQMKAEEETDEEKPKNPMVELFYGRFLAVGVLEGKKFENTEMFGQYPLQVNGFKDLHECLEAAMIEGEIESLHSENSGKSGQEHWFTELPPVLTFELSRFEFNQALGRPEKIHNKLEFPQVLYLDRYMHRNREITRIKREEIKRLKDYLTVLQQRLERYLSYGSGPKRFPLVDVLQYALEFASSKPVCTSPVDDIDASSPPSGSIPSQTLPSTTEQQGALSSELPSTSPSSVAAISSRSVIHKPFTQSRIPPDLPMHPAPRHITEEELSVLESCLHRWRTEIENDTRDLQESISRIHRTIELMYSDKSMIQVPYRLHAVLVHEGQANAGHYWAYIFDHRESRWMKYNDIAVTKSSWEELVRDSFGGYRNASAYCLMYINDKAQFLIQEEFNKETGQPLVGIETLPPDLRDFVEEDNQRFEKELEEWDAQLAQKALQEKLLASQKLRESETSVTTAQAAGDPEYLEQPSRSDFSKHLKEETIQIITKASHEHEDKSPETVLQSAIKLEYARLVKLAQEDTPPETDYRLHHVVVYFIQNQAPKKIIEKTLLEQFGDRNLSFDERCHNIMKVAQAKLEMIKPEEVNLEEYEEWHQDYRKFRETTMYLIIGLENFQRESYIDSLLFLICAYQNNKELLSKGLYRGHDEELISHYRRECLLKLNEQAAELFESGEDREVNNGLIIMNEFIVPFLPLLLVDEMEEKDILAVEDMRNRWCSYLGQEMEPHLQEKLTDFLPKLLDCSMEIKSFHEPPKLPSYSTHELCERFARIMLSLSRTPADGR
In short: as §1

[5] = biological target: T4, USP28 (UniProt Q96RU2)
T4 sequence (whole entry): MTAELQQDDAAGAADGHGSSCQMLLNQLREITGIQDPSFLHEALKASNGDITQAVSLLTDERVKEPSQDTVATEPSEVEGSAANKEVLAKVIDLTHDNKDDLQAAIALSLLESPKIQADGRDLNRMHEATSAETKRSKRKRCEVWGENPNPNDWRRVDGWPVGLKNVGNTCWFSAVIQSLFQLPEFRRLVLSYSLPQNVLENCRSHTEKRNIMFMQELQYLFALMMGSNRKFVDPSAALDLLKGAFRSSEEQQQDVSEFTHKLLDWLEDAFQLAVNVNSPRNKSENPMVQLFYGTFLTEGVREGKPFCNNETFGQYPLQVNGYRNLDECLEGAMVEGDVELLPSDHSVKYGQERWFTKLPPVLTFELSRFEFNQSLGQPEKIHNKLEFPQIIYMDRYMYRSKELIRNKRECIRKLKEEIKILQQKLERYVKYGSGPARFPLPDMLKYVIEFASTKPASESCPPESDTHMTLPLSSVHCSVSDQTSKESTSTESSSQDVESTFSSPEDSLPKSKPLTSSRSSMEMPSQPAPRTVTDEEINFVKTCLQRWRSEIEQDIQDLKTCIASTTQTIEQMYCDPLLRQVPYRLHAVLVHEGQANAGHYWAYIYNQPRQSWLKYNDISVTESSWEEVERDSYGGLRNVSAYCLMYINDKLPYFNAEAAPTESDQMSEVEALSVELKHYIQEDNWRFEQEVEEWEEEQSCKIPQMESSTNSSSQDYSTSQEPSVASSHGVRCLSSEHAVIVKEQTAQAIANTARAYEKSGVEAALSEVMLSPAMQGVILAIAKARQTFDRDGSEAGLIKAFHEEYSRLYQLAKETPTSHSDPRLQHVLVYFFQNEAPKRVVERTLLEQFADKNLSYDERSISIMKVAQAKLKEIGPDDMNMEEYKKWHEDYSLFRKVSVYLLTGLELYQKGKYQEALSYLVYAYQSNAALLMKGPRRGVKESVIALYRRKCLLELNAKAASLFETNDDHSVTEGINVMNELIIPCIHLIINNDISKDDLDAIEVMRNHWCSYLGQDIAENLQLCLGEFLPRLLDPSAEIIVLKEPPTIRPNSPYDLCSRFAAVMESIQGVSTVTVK
In short: as §1

Measured: log2 ratio of Biotin-Ahx-Ub-VS probe labelling

Chain of USP24 (Q9UPU5 whole entry): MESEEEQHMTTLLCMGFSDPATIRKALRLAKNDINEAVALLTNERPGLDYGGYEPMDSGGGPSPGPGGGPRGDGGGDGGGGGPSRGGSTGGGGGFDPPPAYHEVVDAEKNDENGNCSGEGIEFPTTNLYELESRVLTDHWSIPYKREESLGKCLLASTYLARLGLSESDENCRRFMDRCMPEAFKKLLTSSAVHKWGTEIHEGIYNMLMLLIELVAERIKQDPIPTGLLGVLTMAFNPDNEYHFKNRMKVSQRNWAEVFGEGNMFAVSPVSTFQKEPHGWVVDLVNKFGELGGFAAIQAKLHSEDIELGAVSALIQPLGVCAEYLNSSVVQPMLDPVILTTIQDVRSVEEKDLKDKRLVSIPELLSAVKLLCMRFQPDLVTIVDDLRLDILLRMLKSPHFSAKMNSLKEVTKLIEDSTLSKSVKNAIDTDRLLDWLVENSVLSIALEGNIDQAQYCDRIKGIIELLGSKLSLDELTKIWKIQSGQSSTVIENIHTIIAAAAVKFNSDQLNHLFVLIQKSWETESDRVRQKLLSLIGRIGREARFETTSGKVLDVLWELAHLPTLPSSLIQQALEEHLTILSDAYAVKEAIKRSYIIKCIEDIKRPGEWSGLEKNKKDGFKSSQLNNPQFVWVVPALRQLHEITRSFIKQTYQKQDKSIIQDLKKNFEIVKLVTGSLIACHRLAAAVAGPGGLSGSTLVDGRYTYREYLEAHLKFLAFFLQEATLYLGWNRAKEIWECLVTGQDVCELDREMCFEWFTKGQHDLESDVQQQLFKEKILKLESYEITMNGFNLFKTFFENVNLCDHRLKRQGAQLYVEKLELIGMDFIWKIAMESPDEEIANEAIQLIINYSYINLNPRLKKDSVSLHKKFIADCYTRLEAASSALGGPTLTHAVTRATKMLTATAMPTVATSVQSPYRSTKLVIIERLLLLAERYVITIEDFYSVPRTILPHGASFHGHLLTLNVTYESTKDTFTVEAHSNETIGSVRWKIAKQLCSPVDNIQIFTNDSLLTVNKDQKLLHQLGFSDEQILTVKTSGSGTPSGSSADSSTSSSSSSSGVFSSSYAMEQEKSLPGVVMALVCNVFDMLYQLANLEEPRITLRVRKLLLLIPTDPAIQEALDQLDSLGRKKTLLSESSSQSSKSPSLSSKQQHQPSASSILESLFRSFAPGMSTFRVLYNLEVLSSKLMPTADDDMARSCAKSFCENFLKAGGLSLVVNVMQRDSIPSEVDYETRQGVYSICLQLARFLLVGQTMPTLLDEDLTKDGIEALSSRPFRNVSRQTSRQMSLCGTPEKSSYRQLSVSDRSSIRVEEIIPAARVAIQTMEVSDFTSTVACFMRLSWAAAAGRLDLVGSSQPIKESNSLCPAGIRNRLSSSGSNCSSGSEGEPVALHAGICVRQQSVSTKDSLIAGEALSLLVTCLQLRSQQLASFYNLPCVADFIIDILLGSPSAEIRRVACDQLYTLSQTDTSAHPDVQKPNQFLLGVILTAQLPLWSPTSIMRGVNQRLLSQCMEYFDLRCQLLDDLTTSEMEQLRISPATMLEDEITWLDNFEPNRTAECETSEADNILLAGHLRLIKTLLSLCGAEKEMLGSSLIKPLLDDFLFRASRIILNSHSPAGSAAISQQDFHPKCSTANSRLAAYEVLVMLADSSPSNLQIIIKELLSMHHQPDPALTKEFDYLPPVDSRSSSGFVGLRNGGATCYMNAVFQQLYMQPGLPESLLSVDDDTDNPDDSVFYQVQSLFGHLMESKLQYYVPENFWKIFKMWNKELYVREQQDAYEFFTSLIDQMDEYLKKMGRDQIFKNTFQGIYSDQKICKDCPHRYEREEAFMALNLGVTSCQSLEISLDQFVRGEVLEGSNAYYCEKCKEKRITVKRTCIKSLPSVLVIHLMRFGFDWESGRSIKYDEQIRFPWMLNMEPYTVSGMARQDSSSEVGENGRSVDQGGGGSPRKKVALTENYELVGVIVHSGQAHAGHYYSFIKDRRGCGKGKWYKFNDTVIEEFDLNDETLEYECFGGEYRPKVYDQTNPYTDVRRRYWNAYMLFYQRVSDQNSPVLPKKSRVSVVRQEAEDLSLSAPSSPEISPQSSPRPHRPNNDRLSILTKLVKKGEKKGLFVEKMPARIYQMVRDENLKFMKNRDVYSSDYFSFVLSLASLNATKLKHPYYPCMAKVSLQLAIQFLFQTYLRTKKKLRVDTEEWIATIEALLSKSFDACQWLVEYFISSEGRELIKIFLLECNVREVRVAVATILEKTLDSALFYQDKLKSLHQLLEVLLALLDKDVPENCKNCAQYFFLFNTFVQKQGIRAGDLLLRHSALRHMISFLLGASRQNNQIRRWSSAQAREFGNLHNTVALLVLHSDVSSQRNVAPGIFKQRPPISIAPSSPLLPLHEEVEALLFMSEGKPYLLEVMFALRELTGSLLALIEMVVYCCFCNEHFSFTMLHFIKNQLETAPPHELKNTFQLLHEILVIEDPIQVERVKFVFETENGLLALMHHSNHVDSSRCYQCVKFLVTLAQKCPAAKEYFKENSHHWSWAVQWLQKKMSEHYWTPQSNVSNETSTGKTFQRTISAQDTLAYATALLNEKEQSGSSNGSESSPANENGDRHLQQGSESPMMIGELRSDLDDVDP

Cc1ncsc1CCNC(=O)CCl
inactive: [1] 0.249 | [2] 0.314 | [3] 0.197 | [4] -0.144 | [5] 0.0198

From the supplement of paper PMC11732987, “Enantioselective OTUD7B fragment discovery through chemoproteomics screening and high-throughput optimisation” (Communications Chemistry, 2025)
